# According to PubChem BioAssay AID2546 (National Center for Advancing Translational Sciences (NCATS), 2010):
# Among all 310,000 compounds or so, about 11,000 (3.5%) were called active. Where a call stands in place of a potency, no number is given. Roughly 8% stayed inconclusive and do not appear here. The call rests on the fitted dose curve; in most records, active means well fitted inhibition curve with a large enough effect; inconclusive means small, poorly fitted or top-dose-only effect, or effect the other way; inactive means flat fitted curve, though single readings scatter. The sample as a whole holds a higher share of actives than the screen did.
# Assay: VP16 counterscreen qHTS for inhibitors of ROR gamma transcriptional activity;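 further: Gal4-VP16 expression switched on by copper sulfate through the metallothionein promoter; nearly all actives have a fitted effect of over 50% in size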
# Conditions: Drosophila S2 Gal4-VP16 UAS-luciferase, luminescence, 20 h; series mostly up to 53.6 µM
# Potency means the concentration at half of the fitted maximal effect.
row,SMILES,Potency
1,COc1ccc(CNc2nccs2)cc1,inactive
2,COc1ccc(CN2CN(C3CCCC3)CSC2=S)cc1,11.2 µM (active)
3,CCOc1ccc(-c2n[nH]c(C)c2-c2ccccn2)c(O)c1,inactive
4,NS(=O)(=O)c1ccc(CCNC(=O)c2nc(CS(=O)(=O)c3ccc(Cl)cc3)no2)cc1,inactive
5,CC1CCN(C(=O)/C(=C\c2ccccc2)NC(=O)c2ccccc2)CC1,inactive
6,COC(=O)c1ccc(NC(=O)Nc2ccc(C)cc2)cc1,inactive
7,CN(Cc1nc2ccccc2s1)C(=O)c1ccc(F)cc1,inactive
8,CC(=O)NCC(=O)N1CCC(n2nccc2NC(=O)CCCc2ccccc2)CC1,inactive
9,Cc1ccc(OC(=O)c2cc3ccccc3o2)cc1,inactive
10,COc1ccc(CCNC(=O)c2c(C)nn(-c3ccccc3)c2Cl)cc1,inactive
11,CC(=O)NCC(O)c1ccc([N+](=O)[O-])cc1 (stereo not given),inactive
12,COc1ccc(CCNc2nc(-c3cccc(NC(C)=O)c3)cs2)cc1OC,inactive
13,Cc1nc2sccn2c(=O)c1S(=O)(=O)NCCc1ccccc1,inactive
14,O=C(NC1CC1)C(Cc1ccccc1)NS(=O)(=O)c1ccccc1F (stereo not given),inactive
15,COc1ccc(-c2cn3cccnc3n2)cc1,inactive
16,COc1ccc(CC(=O)Nc2nc(-c3ccc(F)c(F)c3)cs2)cc1OC,15.8 µM (active)
17,Cc1nn(-c2ccccc2)c2c1c(C)c(CCC(=O)NCC1CCCO1)c(=O)n2C (stereo not given),inactive
18,O=C(NCc1ccncc1)NC12CC3CC(CC(C3)C1)C2,inactive
19,O=C(N/N=C/c1ccc(OC(=O)c2ccccc2Cl)cc1)c1ccc(O)cc1,inactive
20,NC(=S)N/N=C/c1ccc([N+](=O)[O-])cc1,inactive
21,COc1ccc(C(=O)NC2CC2)cc1OC1CCN(Cc2ccc(SC)cc2)CC1,inactive
22,O=C(O)c1ccccc1-c1ccccc1C(=O)Nc1nccs1,inactive
23,O=C(O)c1ccc(/C=N/Nc2nc(N3CCCCC3)nc(N3CCCCC3)n2)cc1,inactive
24,COc1ccc(-c2cc(C(F)(F)F)nc(S(C)(=O)=O)n2)cc1OC,5.62 µM (active)

row,SMILES,Potency
1,Cc1[nH]n(-c2ccccc2)c(=O)c1/C=N/NC(=O)c1ccoc1C,1 µM (active)
2,Cc1nnc(SCC(=O)N/N=C/c2cn(-c3ccccc3)nc2-c2ccc(F)cc2)n1-c1ccccc1,inactive
3,Cc1ccc(CSCC2Nc3ccc(C(=O)N4CCN(c5ccc(F)cc5)CC4)cc3NC2=O)cc1 (stereo not given),inactive
4,Cc1ccc(Nc2nc(-c3sc(NC(=O)c4ccccc4)nc3C)cs2)cc1,inactive
5,O=C(Nc1ccccc1N1CCCC1)c1ccc2ccccc2c1,inactive
6,COc1ccc2c(CC(=O)N3CCc4cc(OC)c(OC)cc4C3)coc2c1,inactive
7,Cc1ccn(CCC(=O)N2c3ccccc3CC2C)n1 (stereo not given),inactive
8,COc1ccc(Cc2nnc(NC(=O)c3ccc(OC)cc3OC)s2)cc1,inactive
9,Cc1cccc(-c2nc(Nc3ccc(O)cc3)c3ccccc3n2)c1,inactive
10,C/C(=N\NC(=O)c1ccccc1F)c1ccccn1,1.12 µM (active)
11,CCOC(=O)Cc1csc(NC(=O)CN(C)S(=O)(=O)c2ccc3c(c2)CCC(=O)N3)n1,11.2 µM (active)
12,CCCCCCC(O)(CCN1CCCCC1)c1ccccc1 (stereo not given),inactive
13,COc1ccc2[nH]cc(CCN3C(=O)c4ccc(C(=O)O)cc4C3=O)c2c1,inactive
14,CN(C)S(=O)(=O)c1cccc(NC(=O)COC(=O)c2cc(=O)[nH]c(=O)[nH]2)c1,inactive
15,O=S(=O)(NC1CCCCC1N1CCN(c2ccccc2F)CC1)c1ccccc1 (stereo not given),inactive
16,O=C(C[C@H]1C(=O)N(c2ccc(F)c(F)c2)C[C@@H]1Cc1ccccc1)Nc1ccccc1,inactive
17,CN(CCNC(=O)c1cc2c(-c3ccccc3F)nn(C)c2s1)C1CCCCC1,inactive
18,CN1CCN(CCCNC(=O)c2ccc(/C=C3\Oc4ccccc4N(Cc4ccc(Cl)cc4)C3=O)cc2)CC1,11.2 µM (active)
19,CC(C)(C)c1nnc(N/N=C/c2ccc(O)cc2)n(N)c1=O,2.24 µM (active)
20,COc1cccc(CN(C)CC(O)COC(c2ccccc2)c2ccccc2C)c1 (stereo not given),inactive
21,COc1cc(OC)cc(C(=O)NCCSCc2ccc(Cl)cc2)c1,inactive
22,COc1cccc(NC(=O)[C@H](Cc2c[nH]c3ccccc23)NC(=O)[C@@H]2Cc3ccccc3CN2)c1,inactive
23,Cc1ccccc1NC(=S)NC(=O)Cc1ccc(Cl)cc1,7.08 µM (active)
24,COc1cc(SC)ccc1C(=O)NCCOc1ccccc1Cl,inactive

row,SMILES,Potency
1,CC1CCN(C(=S)NC(=O)c2ccccc2Br)CC1,3.55 µM (active)
2,O=C(O)c1ccccc1C(=O)NC1=NN(c2ccccc2)CC1,inactive
3,CCOc1ccc(CN2CCN(CCCc3ccccc3)C(CCO)C2)cc1 (stereo not given),inactive
4,CN(C)CCCn1c(=O)n(Cc2ccccc2)c(=O)c2c3c(sc21)CCCCC3,inactive
5,CC(=O)c1c(C)[nH]c(=S)c(C#N)c1-c1ccc(F)cc1,inactive
6,COC(=O)C1(CCSC)NC(c2ccc(OC)cc2OC)C2C(=O)N(c3cccc(C(C)=O)c3)C(=O)C21 (stereo not given),inactive
7,O=C(N/N=C/c1ccc([N+](=O)[O-])o1)c1cn(-c2ccccc2)nc1-c1ccc(F)cc1,inactive
8,C/C(=N/NC(=O)c1ccncc1)c1ccc2c(c1)OCO2,inactive
9,O=C(NCCc1ccccc1)c1ccc(OCCOc2ccccc2)cc1,inactive
10,COc1ccc(C(=O)NC(=S)Nc2ccc(N3CCCC3)cc2)cc1OC,0.891 µM (active)
11,NC(=O)N1CCc2ccccc21,inactive
12,COc1ccc(CN2CCNC(=O)C2CC(=O)NCc2cn[nH]c2-c2ccccc2)c(F)c1 (stereo not given),inactive
13,CCOc1ccc(C(=O)NC(=S)Nc2ccc(NC(=O)C(C)C)cc2)cc1[N+](=O)[O-],inactive
14,CC(C)(C)c1cc[n+](-c2[nH]c(=O)sc2/C=N/N=C(\[O-])c2ccccc2)cc1,inactive
15,O=C(N/N=C/c1ccc(O)cc1)/C(=C/c1ccc([N+](=O)[O-])cc1)NC(=O)c1ccccc1,inactive
16,Cc1ccc(NS(=O)(=O)c2ccc3c(c2)oc(=O)n3C)c(C)c1,inactive
17,COc1cc2[nH]c(=S)n(Cc3ccc(C)o3)c(=O)c2cc1OC,10 µM (active)
18,Cc1ccc(-c2noc(C3CCCN(C(=O)c4cccc(Cl)c4)C3)n2)o1 (stereo not given),inactive
19,CCc1ccc(N2CC(C(=O)N3CCCCCC3)CC2=O)cc1 (stereo not given),inactive
20,O=C(NCc1ccccc1Cl)C1CCN(S(=O)(=O)c2cccc3nonc23)CC1,inactive
21,O=C1CCN(CCCc2ccccc2)CCN1CCO,inactive
22,COc1ccc(C(=O)Cc2cnn(-c3ccccc3)c2)c(O)c1,inactive
